Assay [1] has as its target 5'-AMP-activated protein kinase catalytic subunit alpha-2 (Homo sapiens) (UniProt P54646). To be noted: at 1 µM.
Assay [2] has as its target T1, NUAK family SNF1-like kinase 1 (Homo sapiens) (UniProt O60285).
T1 sequence (whole entry): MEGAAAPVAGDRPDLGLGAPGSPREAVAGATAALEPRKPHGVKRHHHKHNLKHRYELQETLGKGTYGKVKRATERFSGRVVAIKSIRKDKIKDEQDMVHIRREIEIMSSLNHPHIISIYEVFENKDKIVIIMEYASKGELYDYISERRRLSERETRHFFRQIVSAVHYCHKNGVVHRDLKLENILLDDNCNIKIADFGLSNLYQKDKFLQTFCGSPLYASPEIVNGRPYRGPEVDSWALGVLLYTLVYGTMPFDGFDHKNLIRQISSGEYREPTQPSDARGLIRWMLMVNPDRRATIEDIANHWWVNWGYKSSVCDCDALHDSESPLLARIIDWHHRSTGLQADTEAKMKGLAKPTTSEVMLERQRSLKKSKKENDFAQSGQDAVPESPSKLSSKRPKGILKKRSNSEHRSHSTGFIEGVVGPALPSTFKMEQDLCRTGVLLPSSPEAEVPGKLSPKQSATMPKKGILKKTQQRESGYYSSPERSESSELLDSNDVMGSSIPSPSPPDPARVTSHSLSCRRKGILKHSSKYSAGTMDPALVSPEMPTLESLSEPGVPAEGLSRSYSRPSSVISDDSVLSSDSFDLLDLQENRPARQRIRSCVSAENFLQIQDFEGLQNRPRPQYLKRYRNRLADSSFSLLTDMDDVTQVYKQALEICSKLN
Conditions: at 0.1 µM.

In assay [3] the target is T1, NUAK family SNF1-like kinase 1 (Homo sapiens). To be noted: at 1 µM.
Assay [4] has as its target T2, Serine/threonine-protein kinase BRSK1 (Homo sapiens) (UniProt Q8TDC3).
T2 sequence (whole entry): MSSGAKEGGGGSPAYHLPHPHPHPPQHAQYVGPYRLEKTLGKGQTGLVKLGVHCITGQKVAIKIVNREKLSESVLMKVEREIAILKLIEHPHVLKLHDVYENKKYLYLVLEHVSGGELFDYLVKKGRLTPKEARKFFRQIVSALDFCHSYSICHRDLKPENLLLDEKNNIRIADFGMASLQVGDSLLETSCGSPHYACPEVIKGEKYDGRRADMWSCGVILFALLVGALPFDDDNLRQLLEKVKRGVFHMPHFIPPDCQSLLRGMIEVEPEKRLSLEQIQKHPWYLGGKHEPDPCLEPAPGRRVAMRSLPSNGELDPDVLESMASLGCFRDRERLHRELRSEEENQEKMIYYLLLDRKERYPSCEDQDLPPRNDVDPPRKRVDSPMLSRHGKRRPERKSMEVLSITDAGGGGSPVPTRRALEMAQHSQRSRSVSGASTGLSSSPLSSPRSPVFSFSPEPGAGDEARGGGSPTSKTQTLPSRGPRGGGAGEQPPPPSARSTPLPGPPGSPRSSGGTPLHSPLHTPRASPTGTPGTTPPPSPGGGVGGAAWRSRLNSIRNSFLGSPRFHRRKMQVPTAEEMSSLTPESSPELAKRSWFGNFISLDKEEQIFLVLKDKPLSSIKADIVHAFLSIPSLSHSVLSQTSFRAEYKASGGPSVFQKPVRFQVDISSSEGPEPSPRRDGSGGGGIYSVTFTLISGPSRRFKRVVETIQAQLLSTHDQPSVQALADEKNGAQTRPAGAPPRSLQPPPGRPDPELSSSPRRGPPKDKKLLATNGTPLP
Conditions: at 0.1 µM.

For assay [5], the target named is T2, Serine/threonine-protein kinase BRSK1 (Homo sapiens). To be noted: at 1 µM.
The target of assay [6] is T3, Serine/threonine-protein kinase BRSK2 (Homo sapiens) (UniProt Q8IWQ3).
T3 sequence (whole entry): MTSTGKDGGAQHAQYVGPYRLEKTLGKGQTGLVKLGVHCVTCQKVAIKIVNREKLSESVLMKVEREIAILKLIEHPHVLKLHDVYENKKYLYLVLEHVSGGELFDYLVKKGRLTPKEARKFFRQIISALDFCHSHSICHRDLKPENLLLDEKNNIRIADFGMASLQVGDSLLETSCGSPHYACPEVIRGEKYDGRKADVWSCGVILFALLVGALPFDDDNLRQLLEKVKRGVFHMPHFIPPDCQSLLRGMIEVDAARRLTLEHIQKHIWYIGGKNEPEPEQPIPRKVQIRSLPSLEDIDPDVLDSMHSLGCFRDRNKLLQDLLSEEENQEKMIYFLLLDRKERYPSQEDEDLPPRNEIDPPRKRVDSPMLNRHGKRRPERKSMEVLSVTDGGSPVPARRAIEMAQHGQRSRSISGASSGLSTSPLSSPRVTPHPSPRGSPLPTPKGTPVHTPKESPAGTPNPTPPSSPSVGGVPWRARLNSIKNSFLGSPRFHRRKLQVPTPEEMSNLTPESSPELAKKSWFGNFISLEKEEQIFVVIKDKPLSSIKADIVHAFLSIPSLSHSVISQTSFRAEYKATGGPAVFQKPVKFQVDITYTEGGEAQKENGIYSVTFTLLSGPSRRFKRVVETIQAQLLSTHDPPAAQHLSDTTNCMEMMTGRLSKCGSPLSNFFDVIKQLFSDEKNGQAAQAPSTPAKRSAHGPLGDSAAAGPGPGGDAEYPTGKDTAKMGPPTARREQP
Conditions: at 0.1 µM.

Assay [7] addresses T3, Serine/threonine-protein kinase BRSK2 (Homo sapiens). Conditions: at 1 µM.
Assay [8] addresses Calcium/calmodulin-dependent protein kinase type 1D (Homo sapiens) (UniProt Q8IU85). Conditions: at 0.1 µM.
Assay [9] has the same target. Conditions: at 1 µM.
Assay [10] addresses Calcium/calmodulin-dependent protein kinase type II subunit alpha (Homo sapiens) (UniProt Q9UQM7). Conditions: at 0.1 µM.
For assay [11] the target is unchanged. To be noted: at 1 µM.
In assay [12] the target is Calcium/calmodulin-dependent protein kinase type II subunit delta (Homo sapiens) (UniProt Q13557). Conditions: at 0.1 µM.
Assay [13] shares this target. Conditions: at 1 µM.
Assay [14] deals with T4, Calcium/calmodulin-dependent protein kinase type IV (Homo sapiens) (UniProt Q16566).
T4 sequence (whole entry): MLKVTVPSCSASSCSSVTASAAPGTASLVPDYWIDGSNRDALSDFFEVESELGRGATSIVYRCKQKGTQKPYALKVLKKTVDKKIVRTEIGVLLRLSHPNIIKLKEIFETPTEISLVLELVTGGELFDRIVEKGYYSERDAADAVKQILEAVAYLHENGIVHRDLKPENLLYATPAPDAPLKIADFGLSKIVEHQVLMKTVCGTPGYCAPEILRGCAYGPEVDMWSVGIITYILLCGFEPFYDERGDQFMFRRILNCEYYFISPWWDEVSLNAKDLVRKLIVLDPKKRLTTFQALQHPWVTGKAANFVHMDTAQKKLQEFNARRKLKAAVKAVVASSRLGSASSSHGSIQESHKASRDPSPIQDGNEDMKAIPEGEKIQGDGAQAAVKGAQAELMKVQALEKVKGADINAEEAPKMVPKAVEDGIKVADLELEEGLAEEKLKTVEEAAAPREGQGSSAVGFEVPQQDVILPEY
To be noted: at 0.1 µM.

For assay [15], the target named is T4, Calcium/calmodulin-dependent protein kinase type IV (Homo sapiens). To be noted: at 1 µM.
The target in assay [16] is T5, Serine/threonine-protein kinase Chk1 (Homo sapiens) (UniProt O14757).
T5 sequence (whole entry): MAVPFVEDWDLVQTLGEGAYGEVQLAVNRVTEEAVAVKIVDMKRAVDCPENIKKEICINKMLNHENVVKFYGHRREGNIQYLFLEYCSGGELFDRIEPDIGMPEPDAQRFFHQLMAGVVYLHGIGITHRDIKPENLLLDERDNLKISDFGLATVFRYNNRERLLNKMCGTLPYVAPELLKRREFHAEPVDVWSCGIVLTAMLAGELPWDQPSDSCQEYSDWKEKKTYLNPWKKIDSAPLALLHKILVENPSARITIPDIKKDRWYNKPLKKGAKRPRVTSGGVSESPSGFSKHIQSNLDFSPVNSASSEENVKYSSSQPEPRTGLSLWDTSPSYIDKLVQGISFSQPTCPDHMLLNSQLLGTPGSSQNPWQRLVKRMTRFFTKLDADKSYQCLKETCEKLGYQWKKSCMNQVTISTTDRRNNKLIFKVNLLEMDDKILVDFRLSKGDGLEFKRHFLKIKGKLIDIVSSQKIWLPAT
Conditions: at 0.1 µM.

Assay [17] concerns the target T5, Serine/threonine-protein kinase Chk1 (Homo sapiens). To be noted: at 1 µM.
Assay [18] concerns the target Serine/threonine-protein kinase Chk2 (Homo sapiens) (UniProt O96017). Conditions: at 0.1 µM.
For assay [19] the target is unchanged. Conditions: at 1 µM.
The target of assay [20] is Death-associated protein kinase 1 (Homo sapiens) (UniProt P53355). Conditions: at 0.1 µM.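 Also: reported figure is the mean inhibition of DAPK1.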

Usually inhibition stands for the drop in the measured response relative to a control, in per cent.

Sequence of Calcium/calmodulin-dependent protein kinase type II subunit alpha (Homo sapiens) (Q9UQM7 whole entry): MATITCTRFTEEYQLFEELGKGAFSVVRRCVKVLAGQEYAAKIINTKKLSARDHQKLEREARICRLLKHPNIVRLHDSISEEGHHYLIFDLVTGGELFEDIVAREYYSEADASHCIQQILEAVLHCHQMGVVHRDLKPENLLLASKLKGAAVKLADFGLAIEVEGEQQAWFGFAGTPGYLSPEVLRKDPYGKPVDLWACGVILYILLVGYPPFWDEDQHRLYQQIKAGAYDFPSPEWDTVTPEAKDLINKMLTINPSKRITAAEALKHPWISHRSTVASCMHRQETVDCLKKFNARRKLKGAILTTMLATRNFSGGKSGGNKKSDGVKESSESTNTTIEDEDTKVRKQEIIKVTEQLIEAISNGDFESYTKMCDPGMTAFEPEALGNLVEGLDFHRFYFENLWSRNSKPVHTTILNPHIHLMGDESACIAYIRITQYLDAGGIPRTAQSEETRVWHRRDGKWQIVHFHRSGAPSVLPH
Sequence of Death-associated protein kinase 1 (Homo sapiens) (P53355 whole entry, looked up): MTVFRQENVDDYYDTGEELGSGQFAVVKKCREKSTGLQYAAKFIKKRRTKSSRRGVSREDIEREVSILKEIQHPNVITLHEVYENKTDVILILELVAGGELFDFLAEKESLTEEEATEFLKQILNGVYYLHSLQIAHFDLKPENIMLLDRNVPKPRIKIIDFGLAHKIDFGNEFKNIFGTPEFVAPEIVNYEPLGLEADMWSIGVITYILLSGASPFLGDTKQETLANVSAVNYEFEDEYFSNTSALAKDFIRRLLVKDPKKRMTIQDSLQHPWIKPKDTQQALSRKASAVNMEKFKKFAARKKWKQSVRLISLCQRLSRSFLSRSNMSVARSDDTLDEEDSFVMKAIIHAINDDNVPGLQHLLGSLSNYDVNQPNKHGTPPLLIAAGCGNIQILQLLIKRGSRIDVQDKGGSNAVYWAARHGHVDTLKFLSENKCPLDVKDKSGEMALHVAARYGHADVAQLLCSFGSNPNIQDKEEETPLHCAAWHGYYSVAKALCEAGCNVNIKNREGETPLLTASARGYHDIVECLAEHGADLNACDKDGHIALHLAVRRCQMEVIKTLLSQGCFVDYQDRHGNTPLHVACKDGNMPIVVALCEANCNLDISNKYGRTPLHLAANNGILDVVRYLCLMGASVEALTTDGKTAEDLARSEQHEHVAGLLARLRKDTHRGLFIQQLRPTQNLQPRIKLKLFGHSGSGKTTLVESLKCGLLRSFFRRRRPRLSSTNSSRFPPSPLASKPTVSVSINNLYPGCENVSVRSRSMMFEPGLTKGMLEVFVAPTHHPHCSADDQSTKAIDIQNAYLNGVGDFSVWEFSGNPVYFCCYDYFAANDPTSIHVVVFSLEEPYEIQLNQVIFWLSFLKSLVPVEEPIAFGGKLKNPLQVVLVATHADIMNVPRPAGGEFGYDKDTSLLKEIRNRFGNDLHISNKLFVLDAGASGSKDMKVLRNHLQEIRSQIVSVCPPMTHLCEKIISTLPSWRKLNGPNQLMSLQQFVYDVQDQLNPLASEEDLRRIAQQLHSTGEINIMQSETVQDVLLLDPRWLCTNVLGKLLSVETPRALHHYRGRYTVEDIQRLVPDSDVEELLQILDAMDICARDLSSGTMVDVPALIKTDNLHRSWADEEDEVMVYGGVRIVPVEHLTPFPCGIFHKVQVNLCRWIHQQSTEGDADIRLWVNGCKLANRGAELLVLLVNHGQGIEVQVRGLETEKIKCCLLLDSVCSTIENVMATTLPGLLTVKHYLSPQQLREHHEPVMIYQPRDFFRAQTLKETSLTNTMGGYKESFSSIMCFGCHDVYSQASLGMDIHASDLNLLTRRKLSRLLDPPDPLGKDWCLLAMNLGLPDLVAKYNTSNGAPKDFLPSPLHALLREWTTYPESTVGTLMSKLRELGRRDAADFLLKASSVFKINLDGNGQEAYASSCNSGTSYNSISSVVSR
Sequence of Serine/threonine-protein kinase Chk2 (Homo sapiens) (O96017 whole entry): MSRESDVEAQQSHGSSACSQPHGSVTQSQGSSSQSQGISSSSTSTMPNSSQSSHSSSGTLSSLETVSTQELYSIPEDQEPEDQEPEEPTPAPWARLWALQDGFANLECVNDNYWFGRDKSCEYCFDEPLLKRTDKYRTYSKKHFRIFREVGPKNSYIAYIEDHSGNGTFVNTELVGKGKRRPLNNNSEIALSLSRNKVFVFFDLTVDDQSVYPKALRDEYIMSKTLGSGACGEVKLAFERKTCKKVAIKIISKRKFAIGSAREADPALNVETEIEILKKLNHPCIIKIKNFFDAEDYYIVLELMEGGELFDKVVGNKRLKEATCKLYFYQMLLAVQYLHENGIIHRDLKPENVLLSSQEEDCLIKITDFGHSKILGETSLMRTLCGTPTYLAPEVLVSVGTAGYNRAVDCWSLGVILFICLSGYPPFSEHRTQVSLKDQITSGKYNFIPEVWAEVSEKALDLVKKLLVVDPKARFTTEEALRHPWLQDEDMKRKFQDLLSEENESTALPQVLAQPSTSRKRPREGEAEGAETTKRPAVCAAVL
Sequence of Calcium/calmodulin-dependent protein kinase type 1D (Homo sapiens) (Q8IU85 whole entry, looked up): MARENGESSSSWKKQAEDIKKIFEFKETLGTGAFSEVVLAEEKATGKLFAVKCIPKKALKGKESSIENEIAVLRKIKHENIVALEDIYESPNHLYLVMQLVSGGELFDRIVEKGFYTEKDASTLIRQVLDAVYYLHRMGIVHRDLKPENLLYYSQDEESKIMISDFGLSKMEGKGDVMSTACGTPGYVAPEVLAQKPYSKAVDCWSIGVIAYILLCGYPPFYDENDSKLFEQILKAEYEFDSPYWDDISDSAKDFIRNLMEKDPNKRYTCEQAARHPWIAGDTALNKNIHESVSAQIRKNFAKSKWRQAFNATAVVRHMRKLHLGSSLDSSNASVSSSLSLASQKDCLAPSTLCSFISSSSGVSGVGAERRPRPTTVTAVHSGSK
Sequence of Calcium/calmodulin-dependent protein kinase type II subunit delta (Homo sapiens) (Q13557 whole entry): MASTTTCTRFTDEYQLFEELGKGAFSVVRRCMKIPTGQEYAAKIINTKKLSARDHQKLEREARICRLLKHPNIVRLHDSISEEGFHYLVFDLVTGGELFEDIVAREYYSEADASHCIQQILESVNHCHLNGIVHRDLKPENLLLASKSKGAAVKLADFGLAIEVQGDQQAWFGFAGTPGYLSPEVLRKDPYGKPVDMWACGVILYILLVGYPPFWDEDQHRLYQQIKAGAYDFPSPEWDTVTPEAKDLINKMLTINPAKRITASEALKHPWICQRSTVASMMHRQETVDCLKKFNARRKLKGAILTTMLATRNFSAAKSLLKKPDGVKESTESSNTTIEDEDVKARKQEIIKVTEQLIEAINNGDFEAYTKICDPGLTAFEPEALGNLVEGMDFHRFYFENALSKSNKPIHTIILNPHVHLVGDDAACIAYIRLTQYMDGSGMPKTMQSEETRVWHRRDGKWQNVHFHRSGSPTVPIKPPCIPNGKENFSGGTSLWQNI
Sequence of 5'-AMP-activated protein kinase catalytic subunit alpha-2 (Homo sapiens) (P54646 whole entry, looked up): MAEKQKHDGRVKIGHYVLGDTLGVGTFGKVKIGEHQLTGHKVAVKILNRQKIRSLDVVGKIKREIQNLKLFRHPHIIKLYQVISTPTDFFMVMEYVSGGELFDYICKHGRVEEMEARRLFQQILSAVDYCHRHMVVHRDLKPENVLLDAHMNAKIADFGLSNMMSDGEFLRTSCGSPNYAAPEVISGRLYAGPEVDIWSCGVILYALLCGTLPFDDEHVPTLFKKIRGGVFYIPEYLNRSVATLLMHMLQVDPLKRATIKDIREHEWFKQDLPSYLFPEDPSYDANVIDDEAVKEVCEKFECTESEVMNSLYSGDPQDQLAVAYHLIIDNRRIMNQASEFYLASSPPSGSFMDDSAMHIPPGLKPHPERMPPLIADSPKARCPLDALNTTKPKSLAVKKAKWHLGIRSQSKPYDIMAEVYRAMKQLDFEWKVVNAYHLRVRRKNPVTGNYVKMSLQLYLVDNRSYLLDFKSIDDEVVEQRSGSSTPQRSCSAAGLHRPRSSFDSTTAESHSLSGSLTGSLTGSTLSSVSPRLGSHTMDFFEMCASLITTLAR

On to `COc1cc2ncn(-c3cc(OCc4ccccc4C(F)(F)F)c(C(C)=O)s3)c2cc1OC`, for which the inhibition in assay [1] was 2.21%; in assay [2] it was -0.05%; in assay [3], 3.5%; in assay [4], 2.73%; in assay [5], 4.41%; in assay [6] it was 3.99%. Further, the inhibition is 4.95% in assay [7]; -0.05% in assay [8]; -0.22% in assay [9]; 4.56% in assay [10]; 0.39% in assay [11]; 0.61% in [12]. Besides, the inhibition was 1.91% in assay [13]; -0.3% in assay [14]; -1.74% in assay [15]; 2.09% in assay [16]; 4.57% in [17]; 1.3% in [18]. Also, the inhibition in [19] is 1.9%; in assay [20], 4.16%.

In the case of `COc1ccc(-c2ccc3c(NC(=O)C4CC4)n[nH]c3n2)cc1`, the inhibition in assay [1] is 1.68%; in assay [2], -0.56%; in assay [3] it was 0.04%; in [4] it was 0.19%; in assay [5] it was 4.83%; in [6], 3.16%. Also, the inhibition is 10.7% in assay [7]; -0.49% in assay [8]; -0.83% in [9]; 0.49% in [10]; 0.75% in assay [11]; 0.17% in assay [12]. Further, the inhibition in assay [13] was 1.7%; in assay [14], -1.51%; in assay [15], -2.95%; in assay [16] it was 2.25%; in assay [17] it was 1.88%; in assay [18], 0.78%. Besides, the inhibition came to 1.92% in assay [19] and 2.58% in assay [20].

On to `C#Cc1cccc(Nc2ncnc3ccc(OCCCCNCCS(C)(=O)=O)cc23)c1`, for which the inhibition was found to be 4.43% in [1]; 4.55% in [2]; 12.9% in assay [3]; 1.77% in assay [4]; 7.62% in [5]; 3.96% in assay [6]. Besides, the inhibition in [7] was 10%; in [8], -0.65%; in [9], 0.48%; in assay [10], 3.18%; in assay [11] it was 3.33%; in assay [12], 3%. Besides, the inhibition in assay [13] is 5.51%; in assay [14], -0.65%; in assay [15], -2.02%; in assay [16], 1.45%; in [17] it was 4.94%; in assay [18], 2.64%. Moreover, the results for the inhibition in [19] and in assay [20] were 7.73% and 3.32%, respectively.

(Values after ChEMBL document CHEMBL1961873, “Compounds: GSK PKIS; Assays: Nanosyn kinase panel” (2012).)
